Measurements from PubChem BioAssay (NCI).
About 79,000 compounds went through this panel and 15% of them were active in at least one assay; those are over-represented in the sample as a whole. Calls of active or inactive are those of the source. Cut-off read from the data, not from the text of the source: active = growth inhibition above about 70%; inactive = the rest.

Key:
[1] = NCI Yeast Anticancer Drug Screen. Data for the rad50 strain (AID 155);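 note: 0% = growth of vehicle-only cultures of the same strain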; conditions: S. cerevisiae rad50 strain growth inhibition; at 50.0 µM; active compounds read high
Summary of the method: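 Compounds were tested on a yeast strain with an engineered DNA damage repair alteration; the reported value is growth inhibition normalised to vehicle treatment.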

[2] = NCI Yeast Anticancer Drug Screen. Data for the mec2-1 strain (AID 157); conditions: S. cerevisiae mec2-1 strain, at 50.0 µM, active compounds read high
Summary of the method: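 Cells of the genetically defined mec2-1 yeast strain are incubated with test compound. Inhibition of growth is calculated against vehicle-treated controls.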

[3] = NCI Yeast Anticancer Drug Screen. Data for the sgs1 mgt1 strain (AID 161);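 note: 0% = growth of cultures given vehicle only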; conditions: S. cerevisiae sgs1 mgt1 strain, at 50.0 µM, active compounds read high
Summary of the method: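 Mutant yeast exposed to compound; growth scored against vehicle-only wells.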

[4] = NCI Yeast Anticancer Drug Screen. Data for the cln2 rad14 strain (AID 165);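 note: 0% = growth equal to vehicle treated cultures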; conditions: S. cerevisiae cln2 rad14 strain, at 50.0 µM, active compounds read high
Summary of the method: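 The screen exposed genetically defined yeast (cln2 rad14) to test compounds and scored growth inhibition relative to vehicle-treated controls.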

[5] = NCI Yeast Anticancer Drug Screen. Data for the bub3 strain (AID 167); conditions: S. cerevisiae bub3 mutant strain, at 50.0 µM, active compounds read high
Summary of the method: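 Growth of a checkpoint-deficient yeast mutant is measured after compound exposure. Values represent inhibition relative to vehicle.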

[6] = NCI Yeast Anticancer Drug Screen. Data for the mlh1 rad18 strain (AID 175); conditions: S. cerevisiae mlh1 rad18 strain growth inhibition; at 50.0 µM; active compounds read high
Summary of the method: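 Compound-treated yeast growth, normalised to vehicle controls. Strain bears defined DNA repair mutations.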

Measured: growth inhibition

CC(C)(C)C(=O)/C(O)=C\c1ccccc1
inactive: [1] -4.25% | [2] 6.2% | [3] -12.2% | [4] -10.7% | [5] 10.9% | [6] -1.2%

N=c1c(-c2ccccc2)cc2ccccc2n1O
inactive: [1] 7.6% | [2] 10.3% | [3] -6.95% | [4] -0.1% | [5] -5.35% | [6] -5.25%

O=C(CC(=O)C(F)(F)F)c1ccc2c(c1)Cc1ccccc1-2
inactive: [1] -10.2% | [2] 28.9% | [3] 3.75% | [4] 14.9% | [5] -2.7% | [6] 23.6%

CCOC(=O)C(=O)c1c[nH]c2ccccc12
inactive: [1] -3.35% | [2] 2.45% | [3] -2.5% | [4] -12.1% | [5] 6.4% | [6] 10%

COc1ccc(N2C=Nn3c(nc4sc5c(c4c3=O)CCCC5)C2)cc1
inactive: [1] 9.55% | [2] 4.2% | [3] 0.35% | [4] -1.9% | [5] 4.25% | [6] -24.4%

[CH3][Ge]([Cl])([c]1ccccc1)[c]1cccc2ccccc12 (stereo not given)
inactive: [1] 25.2% | [2] 12.4% | [3] 10.8% | [4] 10.2% | [5] -0.15% | [6] 7.5%

O=C(Nc1ccc(Br)cc1)OCC1CC2C=CC1C2 (stereo not given)
inactive: [1] 43.5% | [4] 42% | [5] 33.9% | [6] 47.4%
active: [2] 70.8% | [3] 79.9%

C=COC(=O)C(Cc1ccccc1)NC(=O)OCc1ccccc1 (stereo not given)
inactive: [1] -5.2% | [2] 10.8% | [3] -23.2% | [4] 10.6% | [5] -7.65% | [6] 6.9%

CCN(CCO)CC(O)Cn1cnc2c(N)ncnc21 (stereo not given) (tested in a mixture with another compound)
inactive: [1] -10.6% | [2] 26.2% | [3] -11.8% | [4] 31.4% | [5] -1.95% | [6] 17.4%

COc1ccc(Cc2cc(N=O)c(OC)cc2O)cc1
inactive: [1] -12.4% | [2] -7.3% | [3] 1.15% | [4] -21.5% | [5] -3.6% | [6] -10.7%

COc1ccc(CCCCl)c(C2=NCCc3cc(OC)c(OC)cc32)c1
inactive: [1] 19.6% | [2] 2.4% | [3] -37.8% | [4] -6.1% | [5] -37.8% | [6] 0.9%

N#CC(N)(C(=O)C(=O)NCCCNC(=O)C(=O)C(N)(C#N)c1ccc(Cl)cc1)c1ccc(Cl)cc1 (stereo not given)
inactive: [1] -37% | [2] -1.45% | [3] -32.4% | [4] -18.6% | [5] -35.1% | [6] -28.7%

CC(C)(CO)[C@@H](O)C(=O)NCCC(=O)O
inactive: [1] -27.5% | [2] -45.9% | [3] -10.2% | [4] 15.4% | [5] -27% | [6] -23.9%

CCOc1ccc(NCC(=O)N2CC(=O)Nc3ccccc32)cc1
inactive: [1] -19.6% | [2] -21.9% | [3] -40.4% | [4] -5.15% | [5] -42.2% | [6] -35.2%

Cc1cc(=O)oc2c1c(C)nn2-c1cccc(Cl)c1
inactive: [1] -14.5% | [2] -13.2% | [3] 4.05% | [4] -60.9% | [5] -5.1% | [6] -1.85%

C=C1C(=O)OC2/C=C(\C)C(O)CC(O)C(C)(O)CC(OC(=O)/C(C)=C/C)C12 (stereo not given)
inactive: [1] -0.7% | [2] -25.2% | [3] -10.4% | [4] 14.1% | [5] 6.5% | [6] -10.8%

CC1(N)CCC(C(C)(C)N)CC1 (stereo not given)
inactive: [1] 28.1% | [2] -8.75% | [3] 10.8% | [4] -30.3% | [5] 2.35% | [6] 8.8%

CN(C=C(c1ccccc1)c1ccccc1)c1ccccc1
inactive: [1] -15.6% | [2] -7.85% | [3] 2.2% | [4] -21.6% | [5] -12.8% | [6] -32.6%

O=C(c1cc([N+](=O)[O-])cc([N+](=O)[O-])c1)N1CCCC1
inactive: [1] -45.8% | [2] -20.7% | [3] -2.75% | [4] -25.1% | [5] 16.4% | [6] 9.2%

OCCCCN1CCCCC1
inactive: [1] -1% | [2] -1.95% | [3] -13.2% | [4] 2.5% | [5] -0.85% | [6] -5.05%

COc1ccc(Cc2cc3c(cc2OCCOC(C)=O)OCO3)cc1
inactive: [1] 16.8% | [2] 11.3% | [3] 10.4% | [4] 0.05% | [5] 15.2% | [6] 23.4%

Oc1cc2c(cc1C(c1ccc(F)cc1)N1CCCC1)OCO2 (stereo not given)
inactive: [1] 33.1% | [2] 19.5% | [3] 39.9% | [4] -15.6% | [5] 37.9% | [6] 35.1%

C#CCN(CCCC)CCCC
inactive: [1] -14.2% | [2] -21.1% | [3] -5.55% | [4] -33.4% | [5] -39.9% | [6] -10.3%

CC(=O)Nc1cc2cc(NS(=O)(=O)c3cc(C(F)(F)F)cc(C(F)(F)F)c3)ccc2oc1=O
inactive: [1] 0% | [2] -10.2% | [3] -4.9% | [4] 17.4% | [5] -9.95% | [6] 10.9%

O=C[C@H](O)CO
inactive: [1] 26.4% | [2] -20.1% | [3] 17.2% | [4] -1.8% | [5] 8.8% | [6] 17.4%

COc1ccc(C(O)S(=O)(=O)O)cc1 (stereo not given)
inactive: [1] -1.1% | [2] -13.9% | [3] -9.9% | [4] -6.75% | [5] -22.1% | [6] 1.2%

COC(=O)Cc1c(-c2[nH]c3ccccc3c2CC(=O)OC)[nH]c2ccccc12
inactive: [1] 13.9% | [2] 7.45% | [3] 6% | [4] -17.4% | [5] 3.85% | [6] -20.8%

COc1cc2c(SCCN(C)C)nc3ccccc3c2c2ccccc12
active: [1] 89.9% | [2] 92.3% | [3] 90.8% | [4] 87.8% | [5] 91.5% | [6] 89.1%

CN(C)c1ccc(N=Nc2cccc3ccoc23)cc1
inactive: [1] 11.6% | [2] -23.6% | [3] 9.9% | [4] -28.3% | [5] 14.9% | [6] 14%

CC1CCN(CCOC(=O)c2ccc(OC(C)C)cc2)C1 (stereo not given)
inactive: [1] 8.1% | [2] 12.6% | [3] 24.4% | [4] -10.5% | [5] 11.2% | [6] 12.1%

O=C(OC(c1ccc(Cl)cc1)c1ccc(Cl)cc1)C(c1ccc(Cl)cc1)c1ccc(Cl)cc1
inactive: [1] 15.5% | [2] 10.4% | [3] 14.8% | [4] -13.5% | [5] -3.35% | [6] 30.7%

CC(C)(O)C(c1ccccc1)S(=O)(=O)O (stereo not given)
inactive: [1] -2.5% | [2] -18.6% | [3] -0.3% | [4] -27.4% | [5] -0.45% | [6] 48.5%

CCOC(=O)NC(=O)c1cn(CCCCCCOC(=O)NCCCCCCNC(=O)OCCCCCCn2cc(C(=O)NC(=O)OCC)c(=O)[nH]c2=O)c(=O)[nH]c1=O
inactive: [1] 32% | [2] 14.6% | [3] 27.8% | [4] 28.8% | [5] 13.4% | [6] 28.4%

O=c1[nH]c2cc(Cl)ccc2nc1/C=C(\O)c1ccco1
inactive: [1] 7.55% | [2] -10.4% | [3] -16.1% | [4] 10.3% | [5] -33.6% | [6] 13.3%

C/C(=N/Nc1ccc([N+](=O)[O-])cc1[N+](=O)[O-])c1ccccc1
inactive: [1] -4.25% | [2] -13.2% | [3] -12.7% | [4] -13.8% | [5] 1% | [6] -11%

c1ccc(C2=C(c3ccccc3)c3ccccc3C2)cc1
inactive: [1] 0.3% | [2] -7.3% | [3] 8.55% | [4] 0.35% | [5] -8.85% | [6] -9.35%

N#Cc1ccccc1N=Nc1nc(N)c(C(N)=O)[nH]1
inactive: [1] 22.2% | [2] 13.7% | [3] 11.2% | [4] -5.05% | [5] 4.7% | [6] 10.2%

CCCCCC(=O)OCCCc1ccccc1
inactive: [1] 28.9% | [2] 2.9% | [3] -0.3% | [4] -12.9% | [5] 19.4% | [6] -6.8%

COC(C)CCOC(=O)c1ccc(C(C)C)cc1 (stereo not given)
inactive: [1] 6.45% | [2] 8% | [3] 10.2% | [4] -21.7% | [5] 8.75% | [6] 1.65%

CC1=C/C(=N\NC(N)=S)C(C(O)(C(F)(F)F)C(F)(F)F)C(C)(C)C1 (stereo not given)
inactive: [1] 65.9% | [2] 30.6% | [3] 47% | [4] 20.2% | [5] 41.5% | [6] 59.8%
